# Pf growth 96h: P. falciparum growth inhibition at 96 hours; P. falciparum luciferase reporter growth, 96 h; Potency, µM (titrated, usually from 28.7 µM), usual class: inhibitors; hit rate 6.9% among 320,000
#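 Parasite growth measured via integrated firefly luciferase reporter in P. falciparum. Infected erythrocytes at 2% hematocrit, 0.05% parasitemia final were treated 96 hours at 37 C under 5% CO2, and luminescence was read.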
# Pf growth 48h: inhibits P. falciparum growth in the first generation, 48 h. P. falciparum luciferase growth in erythrocytes, 48 h. Potency, µM (series often up to 28.7 µM), hits mostly inhibitors. hit rate 5.9% among 310,000. AID 504832
#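 Firefly luciferase activity from engineered P. falciparum reports growth; inhibitors lower the luminescent signal. Cultures contained 2% hematocrit erythrocytes at 0.1% final parasitemia.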
# Vaccinia Venus: inhibitors of vaccinia virus (Venus reporter); Vaccinia virus Venus reporter expression, fluorescence; Potency, µM (series often up to 36.5 µM), most hits filed as inhibitors; hit rate 0.46% among 330,000; AID 720580; calls by dose curve; tested in A549 cells; note: nearly all actives have a fitted effect of over 30% in size
# HCV inh: HCV inhibition; Potency, µM (top dose mostly 41.8 µM), usual class: inhibitors; Huh7.5.1 HCVcc-Cre infection, luciferase reporter, 44 h; hit rate 3.4% among 340,000; AID 651820
#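 A cell-based infection assay in which seeded cells (1,000 per well) receive test compound after 4 h, are inoculated with HCVcc-Cre at approximately 0.5 moi, and are incubated 44 h before luminescence detection.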
# VACV mCherry inh: vaccinia inhibition (mCherry reporter); Vaccinia virus mCherry reporter infection, fluorescence; Potency, µM (series often up to 36.5 µM), usual class: inhibitors; hit rate 0.63% among 310,000; calls by dose curve; tested in A549 cells; note: nearly all actives have a fitted effect of over 35% in size
# NS1 inh: inhibitors of influenza NS1 protein function | Potency, µM (highest dose often 46.1 µM) | hit rate 0.4% among 270,000 | AID 2326; calls by dose curve; note: actives are rising curves; nearly all actives have a fitted effect of over 50% in size
#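 In this qHTS, NS1 from influenza A is expressed in budding yeast, where it slows growth. Cells are switched from glucose to 2% galactose medium (pH 6.0, -URA), treated with compound, and growth recovery is read at OD600.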
# Numbers stand for hits; i = inactive; ? = inconclusive; nt = not tested or not shown; [ ] = remark or other dose. A selection: hits, their analogues and other compounds. The true share with any hit is near 11%. Unless noted, calls come from the whole dose curve; as a rule, active = well fitted inhibition curve with a large enough effect; inconclusive = small, poorly fitted or top-dose-only effect, or another doubt; inactive = no such curve, though single readings can be large or run the other way.
SMILES,Pf growth 96h,Pf growth 48h,Vaccinia Venus,HCV inh,VACV mCherry inh,NS1 inh
N/C(=N\OC(=O)COc1ccc(Cl)cc1Cl)c1cccnc1,i,i,i,i,i,i
O=C1C=C(Nc2ccccc2C(=O)O)c2ccccc2C1=O,i,i,nt,i,nt,i
COc1ccc(N2C(=O)CCC(C(C)=O)=C2C)cc1,?,i,nt,i,nt,i
CC(=O)c1cn(CCOc2ccc(F)cc2)c2ccccc12,?,?,nt,13µM,nt,i
CCn1c2ccccc2c2cc(NC(=O)COC(=O)c3ccccc3F)ccc21,i,i,?,?,10µM,i
Cc1ccccc1Cn1cc(S(=O)(=O)c2ccc(C(C)C)cc2)c(=O)c2cc3c(cc21)OCO3,nt,nt,i,10µM,i,nt
CCCc1c(C(=O)NNc2ccccc2OC)cnn1-c1ccccc1,9.3µM,?,i,i,?,i
COc1c2ccoc2cc2oc(=O)ccc12,nt,nt,i,i,i,nt
COC(=O)CCCC1=CC2=C(c3ccccc3)C(=O)C(C)(OC(=O)C3CCCC3)C(=O)C2=CN1Cc1ccco1 (stereo not drawn),11.7µM,?,i,i,i,i
COc1ccc(CNCCC(c2ccc(OC(C)C)cc2)C(C)C)cc1OC (stereo not drawn),?,?,nt,8.9µM,nt,i
N#Cc1ccc(OCC(=O)NNC(=O)C2CCCCC2)cc1,nt,nt,nt,i,nt,nt
CC1(C)Cc2c(cnn2-c2ccc(F)cc2)C(NC(=O)CCCN2CCCCC2=O)C1 (stereo not drawn),13.1µM,i,i,i,i,i
CCOC(=O)C(=CNc1cccnc1Oc1ccc(C)c2c1CCC2)C(=O)OCC,8.28µM,11.7µM,i,?,i,i
O=C(CC1Sc2ccccc2NC1=O)OC(C(=O)NCCc1ccccc1)c1cccnc1 (stereo not drawn),i,i,i,i,i,i
CCC(C)NC(=O)c1cc(-c2ccc(OC)cc2)on1 (stereo not drawn),i,nt,nt,?,nt,?
COc1ccccc1C(=O)n1nc(-c2ccc(Cl)cc2)nc1N,nt,i,i,i,?,i
O=C(CCc1ccccc1)Nc1ccc(S(=O)(=O)N2CCCC2)cc1,8.28µM,?,nt,i,nt,i
O=C(C1=C[C@@H](c2ccc(Br)cc2)C[C@@H](OCCCCO)O1)N1CCN(Cc2ccc3c(c2)OCO3)CC1,4.15µM,4.15µM,i,?,i,i
CN(C)c1nc(SCc2ccccc2)nc(N2CCOCC2)n1,i,?,nt,?,nt,i
CCCCC(=O)NC(c1ccco1)c1cc(Cl)c2cccnc2c1O (stereo not drawn),i,?,?,8.91µM,12.6µM,i
COc1ccc(NC(=O)CSc2nccn2-c2ccccc2)cc1,i,i,i,i,nt,i
COc1ccc(CNC(=O)c2ccc(CN3CCOCC3)cc2)cc1,?,i,i,i,i,i
Cc1cc(C)nc(N2CCC(C(=O)N3CCN(c4cc(Cl)ccc4C)CC3)CC2)n1,nt,?,nt,13µM,nt,i
CC(=O)Nc1cccc(-c2nnc(-c3ccccc3)o2)c1,nt,i,i,i,i,i
COc1ccccc1NC(=O)CS(=O)(=O)c1cn(CC(=O)N2CCOCC2)c2ccccc12,i,i,nt,i,nt,nt
SMILES,Pf growth 96h,Pf growth 48h,Vaccinia Venus,HCV inh,VACV mCherry inh,NS1 inh
CCOC(=O)/C=C(C)\C=C\c1c[nH]c2ccccc12,i,13µM,i,?,i,i
CCn1c(=O)n(CC)c2cc(N3CCCC3)c(NC(=O)c3cc(Br)ccc3OC)cc21,?,9.28µM,nt,?,nt,i
COCCCNCCCCOc1ccc(Br)cc1C,i,i,i,11µM,i,i
O=C1CCCCN1CC(=O)N1CCCC(Nc2ccc(F)c(F)c2)C1 (stereo not drawn),?,i,i[7.34 µM],i,i[7.34 µM],i
COc1cc(/C=C/C(=O)Nc2ccc(C)cc2)cc(OC)c1OC,?,i,i,?,i,i
CC1(OC(=O)c2ccc(Cl)nc2)C(=O)C=C2C=C3CCCN3C=C2C1=O (stereo not drawn),i,i,i,i,i,i
C=C1CCN([C@H](C(=O)NCc2ccccc2)C(C)C)S(=O)(=O)c2ccccc21,12µM,?,i,?,i,i
Cc1ccc(NS(=O)(=O)c2cc(C(=O)NCCSc3ccc(C)cc3)ccc2C)cc1,12µM,?,?,?,?,i
